Platelet DG rel = inhibitors of platelet dense granule secretion, primary screen, cell-based, MLPCN, human platelets; 0.22% of 300,000 active; inhibition, %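 (compounds screened at 7.5 µM in platelet-rich plasma)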; human platelet-rich plasma, SFLLRN dense granule ATP release, luminescence; AID 1663, 2009;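 active means mean replicate score, as percent of positive control, at or above 50; inconclusive means mean below 50 but at least one replicate at or above 50; inactive means mean and every replicate below 50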
HSP90 inh = HSP90 inhibitors, primary screen, cell lysate, luminescence; Heat shock protein HSP 90 (rabbit reticulocyte lysate; luciferase refolding); Rabbit reticulocyte lysate, luciferase refolding luminescence, 3 h; inhibition, % at 5.6 µM; 0.91% of 290,000 active; AID 1789, 2009;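 active means inhibition above the screen-wide mean plus 3 SD, computed separately per campaign, cut at about 16% in these data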;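 further: 0% = DMSO wells and 100% = 60 µM geldanamycin wells; inhibitors lower the luminescence because luciferase stays unfolded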
HSF1 activator = HSF-1 activators, primary screen, NIH3T3-HGL cells, MG132 stress, luminescence, single point; activation, % at 9 µM; NIH3T3-HGL HSF-1 luciferase reporter, 8 h; 100% = twice DMSO control signal; 1.7% of 300,000 active;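 active means mean replicate activation of at least 50% with a set share of replicates each reaching 50%; inconclusive means only one of those two conditions met; inactive means mean below 50% and too few replicates reaching it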;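 further: 0% = median of the neutral control wells and 100% = twice that signal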
HSF1 inhib = HSF1 inhibitors in luciferase reporter cells, primary screen, cell-based, NIH3T3, luminescence; NIH3T3-HGL HSE-luciferase, MG132-induced, luminescence 8 h; hits give low values; activity change, negative = inhibition, % at 7.5 µM (by protocol); 0.77% of 300,000 active; AID 2098, 2009;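 active means more than half of replicate wells show activity change below -50%, luminescence cut by over half; inconclusive means some wells, but at most half, below -50%; inactive means no replicate well below -50%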;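 further: luciferase reports HSF-1 transcriptional activity via heat shock element; 0% = median of DMSO wells and -100% = zero luminescence signal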
MPTP block = mitochondrial permeability transition pore inhibitors, primary screen, biochemical, isolated mouse mitochondria, absorbance; Ca2+ swelling absorbance, 30 min; inhibition, % at 10 µM; 1.4% of 360,000 active;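 active means inhibition of 50% or more, scaled per plate between neutral and stimulator controls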;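 further: 0% = DMSO wells given calcium and 100% = 1 mM EGTA wells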
dFosB activator = activators of delta FosB homodimer, primary screen, biochemical, fluorescence polarization, TAMRA-CDK5 oligo, single point; activation, % at 25 µM; 0.99% of 340,000 active; purified delta FosB; percent of positive-control signal above neutral wells; AID 493131, 2011; Protein FosB (Mus musculus), P13346;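 active means mean activation above about 17%, with every replicate also reaching it, limit read from the data, passing the limit was not always enough; inconclusive means only one of the two conditions met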
Target sequence (P13346 whole entry, looked up): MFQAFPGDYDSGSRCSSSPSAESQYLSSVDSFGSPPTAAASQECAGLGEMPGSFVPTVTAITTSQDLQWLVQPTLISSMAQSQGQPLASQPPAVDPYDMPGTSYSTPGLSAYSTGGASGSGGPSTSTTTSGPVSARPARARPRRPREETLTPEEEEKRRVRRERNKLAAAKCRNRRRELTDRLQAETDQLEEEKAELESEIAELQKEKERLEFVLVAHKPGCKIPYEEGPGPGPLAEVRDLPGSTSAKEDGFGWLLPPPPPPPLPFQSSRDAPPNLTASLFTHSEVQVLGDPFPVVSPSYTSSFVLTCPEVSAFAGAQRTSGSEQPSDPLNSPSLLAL
* = called active by the depositor; ! = not active in a repeat. Hits are enriched below; roughly 4.9% of the tested compounds scored in any of these assays.

Screening COC(=O)c1ccc(NC(=O)CSc2nc3[nH]ncc3c(=O)[nH]2)cc1 returned Platelet DG rel 3.3, HSF1 activator 2.0, HSF1 inhib 2.3, MPTP block -1.6 and dFosB activator 5.3.
`O=S(=O)(NCCCNS(=O)(=O)c1c(F)cccc1F)c1ccc2c(c1)OCCO2` gave MPTP block 3.0 and dFosB activator -6.9.
For O=C(N/N=C/c1cn(-c2cccs2)nc1-c1ccccc1)c1ccccc1Cl the results were Platelet DG rel -10.6, HSP90 inh 2.6, HSF1 activator 59.2*, HSF1 inhib 22.2, MPTP block 2.5 and dFosB activator -5.8.
COc1ccc(N=C2C(=Nc3ccc(OC)cc3)N(c3ccccc3)C(=S)N2C(=O)c2ccc(Cl)cc2)cc1 was read as Platelet DG rel -1.2, HSP90 inh -2.2, HSF1 activator 43.6, HSF1 inhib 23.6, MPTP block 1.7 and dFosB activator -3.8.
CCOC(=O)c1c(NC(=O)OC)sc(C(=O)N(CC)CC)c1C was read as HSP90 inh 3.9, HSF1 activator -78.2, HSF1 inhib -71.9*, MPTP block -0.1 and dFosB activator -0.6.
`COc1cc(C=O)ccc1OC(=O)c1ccncc1` gave Platelet DG rel 0.8, HSP90 inh -0.9, HSF1 activator 1.0, HSF1 inhib -1.5, MPTP block -0.6 and dFosB activator -6.2.
O=C1C=C(Nc2ccccc2O)c2ccccc2C1=O was read as Platelet DG rel 1.5, HSP90 inh 4.1, HSF1 activator 83.9*, HSF1 inhib 58.5, MPTP block 10.8 and dFosB activator -3.5.
For COc1cccc(CNc2nc3ccccc3n2C(C)C)c1O the results were Platelet DG rel -3.5, HSP90 inh -2.1, HSF1 activator 181.7*, HSF1 inhib 152.7, MPTP block -0.7 and dFosB activator -14.9.
`Fc1ccccc1CSc1nnc(-c2cccs2)o1` gave Platelet DG rel 10.8, HSP90 inh -0.3, HSF1 activator 67.5*, HSF1 inhib 41.9, MPTP block -0.4 and dFosB activator 2.0.
`Cc1c(Cl)cccc1NC(=O)Cc1ccc([N+](=O)[O-])cc1` gave Platelet DG rel 0.1, HSP90 inh -1.3, HSF1 activator 20.4, HSF1 inhib 7.6, MPTP block 34.7 and dFosB activator 2.3.
For Cn1c(NC(=S)Nc2ccccc2)nc2ccccc21 the results were Platelet DG rel 1.5, HSP90 inh 0.8, HSF1 activator 77.4*, HSF1 inhib 39.8, MPTP block -0.3 and dFosB activator -8.9.
Screening CC(C)(C)c1ccc(-n2nc(C#N)c(Cl)cc2=O)cc1 returned Platelet DG rel 0.5, HSP90 inh -0.4, HSF1 activator 152.6*, HSF1 inhib 152.3, MPTP block -2.7 and dFosB activator -3.6.
Screening C/C(=N\NC(=O)c1csc(C)c1C)c1ccco1 returned Platelet DG rel 22.2, HSP90 inh -4.7, HSF1 activator 63.3*, HSF1 inhib 46.0, MPTP block -0.4 and dFosB activator 0.5.
For CN1CCN(Cn2cc(/C=C/C(=O)c3ccccc3)c3ccccc32)CC1 the results were Platelet DG rel 13.7, HSP90 inh 0.4, HSF1 activator 87.0*, HSF1 inhib 45.5, MPTP block 1.9 and dFosB activator -10.6.
`COc1ccc2ccccc2c1/C=N/Nc1ccc(Cl)c(C(=O)O)c1` gave Platelet DG rel -9.2, HSP90 inh 11.8, HSF1 activator 5.1, HSF1 inhib -5.1, MPTP block 1.7 and dFosB activator -16.7.
Cc1ccc(-c2nnn(CC(=O)N(Cc3cccs3)C(C(=O)NC3CCCC3)c3ccncc3)n2)cc1 (stereo not drawn) was read as Platelet DG rel -1.0, HSP90 inh 4.3, HSF1 activator -54.8, HSF1 inhib -55.2*, MPTP block -0.2 and dFosB activator 11.2.
For CCOc1cc(CNCCN2CCOCC2)ccc1OCc1ccccc1Cl the results were Platelet DG rel inconclusive, HSP90 inh 0.2, HSF1 activator 16.7, HSF1 inhib 9.4, MPTP block 1.0 and dFosB activator -4.4.
`COC(=O)c1c(C)[nH]c(C)c1-c1cccc([N+](=O)[O-])c1` gave Platelet DG rel -1.7, HSP90 inh -3.2, HSF1 activator -93.2, HSF1 inhib -91.2*, MPTP block -0.8 and dFosB activator -2.7.
For CN(C)c1ccc(-c2ccnc3c2CC(C)(C(=O)NCc2ccco2)O3)cc1 (stereo not drawn) the results were MPTP block 1.0.
Screening COc1ccc(C2Nc3ccccc3C(=O)N2Cc2ccco2)cc1CN1C(=O)c2ccccc2C1=O (stereo not drawn) returned Platelet DG rel -4.7, HSP90 inh -1.7, HSF1 activator 62.9*!, HSF1 inhib 5.8, MPTP block -1.0 and dFosB activator -0.7.
Screening CCc1c(C)c(C#N)c2nc3ccccc3n2c1-n1nc(C)cc1C returned Platelet DG rel -2.3, HSP90 inh 4.4, HSF1 activator -2.3, HSF1 inhib 5.4, MPTP block -1.6 and dFosB activator -3.7.
Screening Cc1cccc(C(=O)Nc2ccc(C(=O)N/N=C/c3ccc4c(c3)OCO4)cc2)c1 returned Platelet DG rel 8.5, HSP90 inh -3.8, HSF1 activator 5.3, HSF1 inhib 3.2, MPTP block 0.7 and dFosB activator 15.7.
`O=S1(=O)C[C@H](N2CC[C@@H](O)C2)[C@@H](COCc2ccccc2)N1` gave MPTP block -2.2.
CC1=C(C(=O)N2CCCCCC2)CC(CC(=O)NC2CCCC2)C(=O)N1Cc1ccc(C(C)(C)C)cc1 (stereo not drawn) was read as MPTP block -2.8.
Screening CCOc1ccc(S(=O)(=O)N2CCNC(=O)C2)cc1 returned MPTP block -0.6 and dFosB activator -9.6.
For CCC(=O)Nc1ccc(Cl)c(NC(=O)c2cccnc2)c1 the results were Platelet DG rel 7.0, HSP90 inh -2.7, HSF1 activator 15.7, HSF1 inhib -4.8, MPTP block 0.4 and dFosB activator -6.8.
COc1ccc(-n2ncc3c(N4CCC(C)CC4)ncnc32)cc1 was read as Platelet DG rel 27.0, HSP90 inh 29.0*, HSF1 activator -19.4, HSF1 inhib -15.9, MPTP block -0.2 and dFosB activator -3.4.

Source: PubChem BioAssay
